The structures appear in SMILES notation. Active and inactive are the calls of the source. The calls were made as follows: active = hit-call score of the fitted dose curve at least 0.9, where 1 is the maximum; inactive = score below 0.9.

The nature of the first assay: CCTE_Shafer_MEA_acute_burst_duration_mean: CCTE's Neural Acute Assay for Mean Burst Duration, Shafer Lab (AID 2284014).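 Also: hits are decreases in mean burst duration relative to DMSO controls.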 In a few lines: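 Rat primary cortical neurons on 48-well MEA, treated at DIV 13 or 15 with 0.03-40 uM in at least 3 wells. Value is percent change in mean burst duration, comparing 40 min recordings at 37 C before and during exposure.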
As to `c1ccc2occc2c1`, the compound was classed as inactive.

As to `CC(C)COC(=O)CCCCC(=O)OCC(C)C`, the compound was classed as inactive.

Consider `CC(C)NCC(O)c1ccc(O)c(O)c1` (stereo unspecified), for which the outcome was inactive.

In the case of `COC(=O)[C@H]1[C@H]2C[C@@H]3c4[nH]c5cc(OC)ccc5c4CCN3C[C@H]2C[C@@H](OC(=O)c2cc(OC)c(OC)c(OC)c2)[C@@H]1OC`, the compound was called inactive.

Regarding `C/C=C/c1ccc(OC)cc1`, the compound was classed as inactive.

For `Cc1cc(Cc2ccc(N)c(C)c2)ccc1N`, the compound was called inactive.

`COc1ccc(OC(F)(F)F)cc1CN[C@H]1CCCN[C@H]1c1ccccc1`: the compound was called inactive.

On to `CC(N)=O`, for which the compound was called inactive.

For the compound `Cc1ccc(C(C)(C)C)c(O)c1`, the compound was classed as inactive.

With `O=C(N[C@@H](c1ccccc1)[C@@H]1CCCCN1)c1cccc(C(F)(F)F)c1Cl`, the result was inactive.

The nature of a further assay: CCTE_Shafer_MEA_acute_per_burst_spike_number_mean: CCTE's Neural Acute Assay for Average Number of Spikes Per Burst, Shafer Lab (AID 2284015).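 Also: hits are decreases in mean spikes per burst versus baseline.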 In a few lines:
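Primary rat cortical neurons on 48-well MEA plates, treated on DIV 13 or 15 at 0.03-40 uM. Spontaneous activity recorded 40 min before and 40 min after compound at 37 C; percent change in mean spikes per single-electrode burst per well, fitted in the loss direction versus DMSO.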
In general, AC50 refers to the concentration giving half of the maximal activity seen. In the case of `Nc1nc(=S)c2[nH]cnc2[nH]1`, the half-maximal activity concentration (AC50) was 20 µM (active).

As for `CCc1cc(C2=C(C(=O)O)N(c3ccccc3C(F)(F)F)S(=O)(=O)c3ccccc32)cc2c1OCO2`, the compound was classed as inactive.

Regarding `Cc1ccc(-c2cc(C(F)(F)F)nn2-c2ccc(S(N)(=O)=O)cc2)cc1`, the call was inactive.

For the compound `OCC(CO)n1cnc(-c2ccc(F)cc2)c1-c1ccnc(Oc2ccccc2)n1`, the outcome was inactive.

Take `CN(C)C(=O)NC1(c2ccccc2)CCN(CCC[C@]2(c3ccc(Cl)c(Cl)c3)CCCN(C(=O)c3ccccc3)C2)CC1`: the AC50 was 9.1 µM (active).

Consider `CN(C)C(=O)NC1(c2ccccc2)CCN(CC[C@@]2(c3ccc(F)c(F)c3)CN(C(=O)c3ccccc3)CCO2)CC1`, for which the outcome was inactive.

Consider `CCN(CC)CCOc1ccc(C(=C(Cl)c2ccccc2)c2ccccc2)cc1`, for which the call was inactive.

For the compound `Cc1c(C)c2c(c(C)c1O)CCC(C)(COc1ccc(CC3SC(=O)NC3=O)cc1)O2` (stereo unspecified), the result was inactive.

For `CN(C)CCCN1c2ccccc2Sc2ccc(Cl)cc21`, the outcome was inactive.

For the compound `CCCCC(CC)COP(=O)(OCC(CC)CCCC)OCC(CC)CCCC` (stereo unspecified), the compound was called inactive.

As for `Cc1cc(SC2=C(O)C[C@@](CCc3ccc(N)cc3)(C(C)C)OC2=O)c(C(C)(C)C)cc1CO`, the compound was called inactive.

As for `CSc1ccc(Oc2ccc(S(N)(=O)=O)cc2CN(C)C)cc1C`, the AC50 is 36 µM (active).

Take `CCCC(=O)O`: the result was inactive.

As to `CC1=C(C)S(=O)(=O)CCS1(=O)=O`, the compound was classed as inactive.

`O=C1OC(c2ccc(O)cc2)(c2ccc(O)cc2)c2ccccc21`: the result was inactive.

On to `NC(=Nc1ccccc1)Nc1ccccc1`, for which the outcome was inactive.

With `Oc1ccc(O)cc1`, the compound was classed as inactive.

For the compound `O=C(O)CN(CC(=O)O)CC(=O)O`, the compound was classed as inactive.

For the compound `c1ccc2occc2c1`, the result was inactive.

Regarding `CC(C)COC(=O)CCCCC(=O)OCC(C)C`, the compound was classed as inactive.

As for `CC(C)NCC(O)c1ccc(O)c(O)c1` (stereo unspecified), the result was inactive.

As to `COC(=O)[C@H]1[C@H]2C[C@@H]3c4[nH]c5cc(OC)ccc5c4CCN3C[C@H]2C[C@@H](OC(=O)c2cc(OC)c(OC)c(OC)c2)[C@@H]1OC`, the AC50 was 0.582 µM (active).

For the compound `C/C=C/c1ccc(OC)cc1`, the compound was classed as inactive.

`Cc1cc(Cc2ccc(N)c(C)c2)ccc1N`: the AC50 is 30 µM (active).

Consider `COc1ccc(OC(F)(F)F)cc1CN[C@H]1CCCN[C@H]1c1ccccc1`, for which the half-maximal activity concentration (AC50) is 5 µM (active).

For the compound `CC(N)=O`, the call was inactive.

As for `Cc1ccc(C(C)(C)C)c(O)c1`, the compound was called inactive.

As for `O=C(N[C@@H](c1ccccc1)[C@@H]1CCCCN1)c1cccc(C(F)(F)F)c1Cl`, the compound was classed as inactive.

Another assay in a line: CCTE_Shafer_MEA_acute_burst_percentage_mean: CCTE's Neural Acute Assay for Percentage of Spikes in a Burst, Shafer Lab (AID 2284017).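 As to AC50: curve fitted for loss of signal so potency reflects decreased burst percentage.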 In a few lines: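 Primary rat cortical neurons on 16-electrode MEA wells; 40 min baseline recorded at DIV 13 or 15, then 40 min after compound (0.03-40 uM) at 37 C. Well-mean fraction of spikes in single-electrode bursts; percent change from baseline, DMSO as negative control.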
Consider `Nc1nc(=S)c2[nH]cnc2[nH]1`, for which the AC50 is 5.71 µM (active).

Turning to `CCc1cc(C2=C(C(=O)O)N(c3ccccc3C(F)(F)F)S(=O)(=O)c3ccccc32)cc2c1OCO2`, the call was inactive.

As for `Cc1ccc(-c2cc(C(F)(F)F)nn2-c2ccc(S(N)(=O)=O)cc2)cc1`, the AC50 was 20 µM (active).

With `OCC(CO)n1cnc(-c2ccc(F)cc2)c1-c1ccnc(Oc2ccccc2)n1`, the outcome was inactive.

As for `CN(C)C(=O)NC1(c2ccccc2)CCN(CCC[C@]2(c3ccc(Cl)c(Cl)c3)CCCN(C(=O)c3ccccc3)C2)CC1`, the AC50 was 7.4 µM (active).

Consider `CN(C)C(=O)NC1(c2ccccc2)CCN(CC[C@@]2(c3ccc(F)c(F)c3)CN(C(=O)c3ccccc3)CCO2)CC1`, for which the compound was classed as inactive.

As for `CCN(CC)CCOc1ccc(C(=C(Cl)c2ccccc2)c2ccccc2)cc1`, the half-maximal activity concentration (AC50) is 20 µM (active).

With `Cc1c(C)c2c(c(C)c1O)CCC(C)(COc1ccc(CC3SC(=O)NC3=O)cc1)O2` (stereo unspecified), the AC50 was 32.9 µM (active).

In the case of `CN(C)CCCN1c2ccccc2Sc2ccc(Cl)cc21`, the AC50 was 33.2 µM (active).

Regarding `CCCCC(CC)COP(=O)(OCC(CC)CCCC)OCC(CC)CCCC` (stereo unspecified), the compound was classed as inactive.

With `Cc1cc(SC2=C(O)C[C@@](CCc3ccc(N)cc3)(C(C)C)OC2=O)c(C(C)(C)C)cc1CO`, the call was inactive.

On to `CSc1ccc(Oc2ccc(S(N)(=O)=O)cc2CN(C)C)cc1C`, for which the AC50 was 31.8 µM (active).

With `CCCC(=O)O`, the call was inactive.

Regarding `CC1=C(C)S(=O)(=O)CCS1(=O)=O`, the result was inactive.

Consider `O=C1OC(c2ccc(O)cc2)(c2ccc(O)cc2)c2ccccc21`, for which the AC50 was 24.6 µM (active).

In the case of `NC(=Nc1ccccc1)Nc1ccccc1`, the AC50 was 29.5 µM (active).

Consider `Oc1ccc(O)cc1`, for which the compound was classed as inactive.

As to `O=C(O)CN(CC(=O)O)CC(=O)O`, the call was inactive.

Regarding `c1ccc2occc2c1`, the compound was classed as inactive.

For the compound `CC(C)COC(=O)CCCCC(=O)OCC(C)C`, the call was inactive.

On to `CC(C)NCC(O)c1ccc(O)c(O)c1` (stereo unspecified), for which the outcome was inactive.

For the compound `COC(=O)[C@H]1[C@H]2C[C@@H]3c4[nH]c5cc(OC)ccc5c4CCN3C[C@H]2C[C@@H](OC(=O)c2cc(OC)c(OC)c(OC)c2)[C@@H]1OC`, the AC50 is 34.3 µM (active).

Regarding `C/C=C/c1ccc(OC)cc1`, the outcome was inactive.

Regarding `Cc1cc(Cc2ccc(N)c(C)c2)ccc1N`, the AC50 is 30 µM (active).

As for `COc1ccc(OC(F)(F)F)cc1CN[C@H]1CCCN[C@H]1c1ccccc1`, the AC50 was 4.59 µM (active).

With `CC(N)=O`, the compound was classed as inactive.

As for `Cc1ccc(C(C)(C)C)c(O)c1`, the AC50 is 29.9 µM (active).

Take `O=C(N[C@@H](c1ccccc1)[C@@H]1CCCCN1)c1cccc(C(F)(F)F)c1Cl`: the AC50 was 5 µM (active).

Source of the values: PubChem BioAssay (EPA / NIEHS).
